Where a name gives a salt, the structure may show the parent alone. ± gives the uncertainty stated by the source.
System: Candida albicans SNY425 biofilm
Assay: biofilm OD600 with compound plus antifungal (OD600 (absorbance)); higher = more biofilm remaining
[1] = assay detail: disruption of 24-h mature biofilm (compound + antifungal for a second 24 h)
[2] = assay detail: sustained inhibition (compound + antifungal during 90-min adherence and 24-h growth)

Row | Compound | biofilm OD600 [1] | biofilm OD600 [2]
1 | CCCC[C@@H](C=O)NC(=O)[C@H](CC(C)C)NC(=O)OCc1ccccc1 [Calpeptin] + OC(Cn1cncn1)(Cn1cncn1)c1ccc(F)cc1F [fluconazole] (first compound 12.5 µM) | 0.26 ± 0.0076 | 0.162 ± 0.01
2 | CC(C)C[C@H](NC(=O)N[C@H](C(=O)N[C@@H](CCC(N)=O)C(=O)N[C@@H](C)C=O)[C@@H]1CCNC(=N)N1)C(=O)O [Elastatinal] + OC(Cn1cncn1)(Cn1cncn1)c1ccc(F)cc1F [fluconazole] (first compound 12.5 µM) | 0.249 ± 0.0066 | 0.16 ± 0.014
3 | Nc1ccc(CC(CC(=O)O)C(=O)O)cc1 [4-Amino-D, L-benzylsuccinic acid] + OC(Cn1cncn1)(Cn1cncn1)c1ccc(F)cc1F [fluconazole] (first compound 12.5 µM) | 0.291 ± 0.009 | 0.12 ± 0.0067
4 | O=c1oc(Cl)c(Cl)c2ccccc12 [3,4-Dichloroisocoumarin] + C[C@@H]1[C@H](O)[C@@H](C)/C=C/C=C/C=C/C=C/C=C/C=C/C=C/[C@H](O[C@@H]2O[C@H](C)[C@@H](O)[C@H](N)[C@@H]2O)C[C@@H]2O[C@](O)(C[C@@H](O)C[C@@H](O)[C@H](O)CC[C@@H](O)C[C@@H](O)CC(=O)O[C@H]1C)C[C@H](O)[C@H]2C(=O)O [amphotericin B] (first compound 12.5 µM) | 0.252 ± 0.013 | 0.196 ± 0.0087
5 | N=C(N)Nc1ccc(C(=O)Oc2ccc3cc(C(=N)N)ccc3c2)cc1 [Nafamostat mesylate] + C[C@@H]1[C@H](O)[C@@H](C)/C=C/C=C/C=C/C=C/C=C/C=C/C=C/[C@H](O[C@@H]2O[C@H](C)[C@@H](O)[C@H](N)[C@@H]2O)C[C@@H]2O[C@](O)(C[C@@H](O)C[C@@H](O)[C@H](O)CC[C@@H](O)C[C@@H](O)CC(=O)O[C@H]1C)C[C@H](O)[C@H]2C(=O)O [amphotericin B] (first compound 12.5 µM) | 0.257 ± 0.012 | 0.171 ± 0.011
6 | O=C(O[C@@H]1Cc2c(O)cc(O)cc2O[C@@H]1c1cc(O)c(O)c(O)c1)c1cc(O)c(O)c(O)c1 [Epigallocatechin gallate] + OC(Cn1cncn1)(Cn1cncn1)c1ccc(F)cc1F [fluconazole] (first compound 12.5 µM) | 0.262 ± 0.011 | 0.164 ± 0.01
7 | COC(=O)C[C@H](NC(=O)[C@H](C)NC(=O)[C@@H](NC(=O)OCc1ccccc1)C(C)C)C(=O)CF + C[C@@H]1[C@H](O)[C@@H](C)/C=C/C=C/C=C/C=C/C=C/C=C/C=C/[C@H](O[C@@H]2O[C@H](C)[C@@H](O)[C@H](N)[C@@H]2O)C[C@@H]2O[C@](O)(C[C@@H](O)C[C@@H](O)[C@H](O)CC[C@@H](O)C[C@@H](O)CC(=O)O[C@H]1C)C[C@H](O)[C@H]2C(=O)O [amphotericin B] (first compound 12.5 µM) | 0.296 ± 0.013 | 0.184 ± 0.011
8 | CC1(C)C[C@@H]1C(=O)N/C(=C\CCCCSC[C@H](N)C(=O)O)C(=O)O [Cilastatin] + C[C@@H]1[C@H](O)[C@@H](C)/C=C/C=C/C=C/C=C/C=C/C=C/C=C/[C@H](O[C@@H]2O[C@H](C)[C@@H](O)[C@H](N)[C@@H]2O)C[C@@H]2O[C@](O)(C[C@@H](O)C[C@@H](O)[C@H](O)CC[C@@H](O)C[C@@H](O)CC(=O)O[C@H]1C)C[C@H](O)[C@H]2C(=O)O [amphotericin B] (first compound 12.5 µM) | 0.293 ± 0.012 | 0.211 ± 0.015
9 | NCCCC[C@H](N[C@@H](CCc1ccccc1)C(=O)O)C(=O)N1CCC[C@H]1C(=O)O [Lisinopril] + OC(Cn1cncn1)(Cn1cncn1)c1ccc(F)cc1F [fluconazole] (first compound 12.5 µM) | 0.26 ± 0.0069 | 0.118 ± 0.015
10 | C[C@H](CS)C(=O)N1CCC[C@H]1C(=O)O [Captopril] + CC[C@H](C)C[C@H](C)CCCCCCCCC(=O)N[C@H]1C[C@@H](O)[C@@H](NCCN)NC(=O)[C@@H]2[C@@H](O)CCN2C(=O)[C@H]([C@H](O)CCN)NC(=O)[C@H]([C@H](O)[C@@H](O)c2ccc(O)cc2)NC(=O)[C@@H]2C[C@@H](O)CN2C(=O)[C@H]([C@@H](C)O)NC1=O [caspofungin] (first compound 12.5 µM) | 0.286 ± 0.011 | 0.198 ± 0.0082
11 | CCC(C)[C@H](NS(=O)(=O)c1cccc2ccccc12)C(=O)N[C@H](C=O)Cc1c[nH]c2ccccc12 (some centres undefined) + OC(Cn1cncn1)(Cn1cncn1)c1ccc(F)cc1F [fluconazole] (first compound 12.5 µM) | 0.249 ± 0.0046 | 0.14 ± 0.0069
12 | CNC(=O)[C@H](Cc1c[nH]c2ccccc12)NC(=O)[C@@H](CC(=O)NO)CC(C)C + OC(Cn1cncn1)(Cn1cncn1)c1ccc(F)cc1F [fluconazole] (first compound 12.5 µM) | 0.272 ± 0.014 | 0.158 ± 0.0086
13 | Cc1ccc(S(=O)(=O)N[C@@H](Cc2ccccc2)C(=O)CCl)cc1 + CC[C@H](C)C[C@H](C)CCCCCCCCC(=O)N[C@H]1C[C@@H](O)[C@@H](NCCN)NC(=O)[C@@H]2[C@@H](O)CCN2C(=O)[C@H]([C@H](O)CCN)NC(=O)[C@H]([C@H](O)[C@@H](O)c2ccc(O)cc2)NC(=O)[C@@H]2C[C@@H](O)CN2C(=O)[C@H]([C@@H](C)O)NC1=O [caspofungin] (first compound 4 µM) | 0.251 ± 0.011 | 0.152 ± 0.013
14 | CCCCC[C@H](CC(=O)NO)C(=O)N[C@H](C(=O)N1CCC[C@H]1CO)C(C)C [Actinonin] + CC[C@H](C)C[C@H](C)CCCCCCCCC(=O)N[C@H]1C[C@@H](O)[C@@H](NCCN)NC(=O)[C@@H]2[C@@H](O)CCN2C(=O)[C@H]([C@H](O)CCN)NC(=O)[C@H]([C@H](O)[C@@H](O)c2ccc(O)cc2)NC(=O)[C@@H]2C[C@@H](O)CN2C(=O)[C@H]([C@@H](C)O)NC1=O [caspofungin] (first compound 12.5 µM) | 0.263 ± 0.021 | 0.182 ± 0.0058
15 | CC(C)C[C@H](NP(=O)(O)O[C@@H]1O[C@@H](C)[C@H](O)[C@@H](O)[C@H]1O)C(=O)N[C@@H](Cc1c[nH]c2ccccc12)C(=O)O [Phosphoramidon] + OC(Cn1cncn1)(Cn1cncn1)c1ccc(F)cc1F [fluconazole] (first compound 12.5 µM) | 0.255 ± 0.0097 | 0.156 ± 0.0037
16 | NCCCC[C@H](N[C@@H](CCc1ccccc1)C(=O)O)C(=O)N1CCC[C@H]1C(=O)O [Lisinopril] + CC[C@H](C)C[C@H](C)CCCCCCCCC(=O)N[C@H]1C[C@@H](O)[C@@H](NCCN)NC(=O)[C@@H]2[C@@H](O)CCN2C(=O)[C@H]([C@H](O)CCN)NC(=O)[C@H]([C@H](O)[C@@H](O)c2ccc(O)cc2)NC(=O)[C@@H]2C[C@@H](O)CN2C(=O)[C@H]([C@@H](C)O)NC1=O [caspofungin] (first compound 12.5 µM) | 0.258 ± 0.011 | 0.178 ± 0.023
17 | Cc1ccc(S(=O)(=O)N[C@@H](Cc2ccccc2)C(=O)CCl)cc1 + OC(Cn1cncn1)(Cn1cncn1)c1ccc(F)cc1F [fluconazole] (first compound 4 µM) | 0.241 ± 0.01 | 0.0966 ± 0.012
18 | O=C1Nc2ccc([N+](=O)[O-])cc2C1=O [5-Nitroisatin] + CC[C@H](C)C[C@H](C)CCCCCCCCC(=O)N[C@H]1C[C@@H](O)[C@@H](NCCN)NC(=O)[C@@H]2[C@@H](O)CCN2C(=O)[C@H]([C@H](O)CCN)NC(=O)[C@H]([C@H](O)[C@@H](O)c2ccc(O)cc2)NC(=O)[C@@H]2C[C@@H](O)CN2C(=O)[C@H]([C@@H](C)O)NC1=O [caspofungin] (first compound 12.5 µM) | 0.255 ± 0.0081 | 0.156 ± 0.013
19 | CC(NC(=O)C(Cc1ccccc1)NC(=O)OCc1ccccc1)C(=O)CF (centres undefined) + C[C@@H]1[C@H](O)[C@@H](C)/C=C/C=C/C=C/C=C/C=C/C=C/C=C/[C@H](O[C@@H]2O[C@H](C)[C@@H](O)[C@H](N)[C@@H]2O)C[C@@H]2O[C@](O)(C[C@@H](O)C[C@@H](O)[C@H](O)CC[C@@H](O)C[C@@H](O)CC(=O)O[C@H]1C)C[C@H](O)[C@H]2C(=O)O [amphotericin B] (first compound 12.5 µM) | 0.307 ± 0.0094 | 0.185 ± 0.005
20 | Cc1c(O)cccc1C(=O)N[C@@H](CSc1ccccc1)[C@H](O)CN1C[C@H]2CCCC[C@H]2C[C@H]1C(=O)NC(C)(C)C [nelfinavir] + CC[C@H](C)C[C@H](C)CCCCCCCCC(=O)N[C@H]1C[C@@H](O)[C@@H](NCCN)NC(=O)[C@@H]2[C@@H](O)CCN2C(=O)[C@H]([C@H](O)CCN)NC(=O)[C@H]([C@H](O)[C@@H](O)c2ccc(O)cc2)NC(=O)[C@@H]2C[C@@H](O)CN2C(=O)[C@H]([C@@H](C)O)NC1=O [caspofungin] (first compound 12.5 µM) | 0.17 ± 0.0053 | 0.127 ± 0.019
21 | CO[C@@H]1[C@H](OC(=O)/C=C/C=C/C=C/C=C/C(=O)O)CC[C@]2(CO2)[C@H]1[C@@]1(C)O[C@@H]1CC=C(C)C [Fumagillin] + CC[C@H](C)C[C@H](C)CCCCCCCCC(=O)N[C@H]1C[C@@H](O)[C@@H](NCCN)NC(=O)[C@@H]2[C@@H](O)CCN2C(=O)[C@H]([C@H](O)CCN)NC(=O)[C@H]([C@H](O)[C@@H](O)c2ccc(O)cc2)NC(=O)[C@@H]2C[C@@H](O)CN2C(=O)[C@H]([C@@H](C)O)NC1=O [caspofungin] (first compound 12.5 µM) | 0.257 ± 0.0085 | 0.166 ± 0.0044
22 | CC(C)C[C@H](NC(=O)[C@H]1O[C@@H]1C(=O)O)C(=O)NCCCCN=C(N)N + OC(Cn1cncn1)(Cn1cncn1)c1ccc(F)cc1F [fluconazole] (first compound 12.5 µM) | 0.255 ± 0.012 | 0.149 ± 0.0057

Source: the supplement of paper PMC7261846
